Measurements taken from PubChem BioAssay (EPA / NIEHS).
Results filed as inconclusive are left out. The source made the active and inactive calls. The calls were made as follows, unless noted: active = hit-call score of the fitted dose curve at least 0.9, where 1 is the maximum; inactive = score below 0.9.

What was measured:
[1] = molecular target: Aryl hydrocarbon receptor (Homo sapiens) (UniProt P35869); assay: ATG_Ahr_CIS: Attagene CIS-FACTORIAL HepG2 Assay for human Aryl Hydrocarbon Receptor (Ahr) (AID 2282930); conditions: HepG2 AhR cis-factorial reporter transcription; actives raise or lower the signal
Summary of the method: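 HepG2, transient MRTU (cis) transfection, 24 h exposure. RNA → cDNA → PCR → 6-FAM primer extension → HpaI 2 h 37 C → CE. Fit: bidirectional, DMSO baseline.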

[2] = ATG_M_61_CIS: Attagene CIS-FACTORIAL HepG2 Assay for M61 Transcription Factor (Internal Marker) (AID 2282937); conditions: HepG2 Attagene CIS-FACTORIAL M61 internal marker reporter; actives raise or lower the signal
Summary of the method: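 Fluorescence from labelled cDNA fragments, separated by capillary electrophoresis, quantifies reporter induction. HepG2 cells bearing transiently transfected cis-promoter MRTUs were incubated with test chemical for 24 h; DMSO defined baseline for gain/loss fitting.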

[3] = ATG_GLI_CIS: Attagene CIS-FACTORIAL HepG2 Assay for human Zinc Finger Protein GLI1 (AID 2282945); conditions: HepG2, Attagene cis-factorial reporter mRNA, GLI element; actives raise or lower the signal
Summary of the method: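 Bidirectional curve fits relative to DMSO, using reporter mRNA levels from RT-PCR plus capillary electrophoresis. Cells were HepG2 transiently carrying cis-regulated reporter constructs, harvested 24 h after dosing.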

[4] = ATG_GRE_CIS: Attagene CIS-FACTORIAL HepG2 Assay for human Glucocorticoid Response Elements (GRE) (AID 2282947); conditions: HepG2 GRE cis-reporter, Attagene multiplex mRNA; actives raise or lower the signal
Summary of the method: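 Multiplexed cis-reporter mRNA induction, HepG2, 24 h post-dose. RT-PCR, FAM-labelled, HpaI-digested amplicons by CE. Bidirectional fit vs DMSO.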

[5] = molecular target: Hypoxia-inducible factor 1-alpha (Homo sapiens) (UniProt Q16665); assay: ATG_HIF1a_CIS: Attagene CIS-FACTORIAL HepG2 Assay for human Hypoxia Inducible Factor 1 (HIF1A) (AID 2282951); conditions: HepG2 Attagene cis-factorial HIF1a reporter transcription; actives raise or lower the signal
Summary of the method: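 In this multiplexed cell assay, HepG2 cells bearing transfected cis reporters are dosed for 24 h and reporter mRNA is read by RT-PCR plus capillary electrophoresis; signal increases and decreases are both scored against DMSO.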

[6] = ATG_MRE_CIS: Attagene CIS-FACTORIAL HepG2 Assay for human Metal Responsive Element (MRE) (AID 2282954); conditions: HepG2 MRE cis-reporter transcription, Attagene multiplex; actives raise or lower the signal
Summary of the method: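 Multiplexed cis-reporter assay in human HepG2 liver cells, 24 h incubation with test chemical. Reporter transcripts measured by RT-PCR and capillary electrophoresis; values from bidirectional curve fitting versus DMSO.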

[7] = molecular target: Paired box protein Pax-6 (Homo sapiens) (UniProt P26367); assay: ATG_Pax6_CIS: Attagene CIS-FACTORIAL HepG2 Assay for human Paired Box 6 (PAX6) (AID 2282956); conditions: HepG2 CIS-FACTORIAL PAX6 reporter transcription, RNA readout; actives raise or lower the signal
Summary of the method: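 Fluorescent RT-PCR products separated by capillary electrophoresis report PAX6-linked promoter mRNA in HepG2 cells 24 h post-dose. Curves fitted bidirectionally, DMSO as negative control.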

[8] = ATG_TCF_b_cat_CIS: Attagene CIS-FACTORIAL HepG2 Assay for human T-Cell-Factor with beta-catenin (TCF/b-cat) (AID 2282965); conditions: HepG2 TCF/beta-catenin cis-reporter transcription, actives raise or lower the signal
Summary of the method: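 Measured: reporter mRNA in HepG2 transiently transfected with cis-promoter reporter units, 24 h after chemical addition. Fitting was bidirectional, DMSO as negative control.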

[9] = ATG_TGFb_CIS: Attagene CIS-FACTORIAL HepG2 Assay for human Transforming Growth Factor (TGF) (AID 2282967); conditions: HepG2 Attagene CIS TGFb reporter, mRNA transcription; actives raise or lower the signal
Summary of the method: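 HepG2 cells transiently transfected with cis-promoter-driven multiple reporter units measure endogenous TF activity; reporter mRNA quantified at 24 h by RT-PCR, FAM labeling, HpaI digestion and capillary electrophoresis. Bidirectional fit vs DMSO.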

[10] = ATG_VDRE_CIS: Attagene CIS-FACTORIAL HepG2 Assay for human Vitamin D Receptor Element (VDRE) (AID 2282968); conditions: HepG2 VDRE cis-reporter transcription, actives raise or lower the signal
Summary of the method: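 Measures endogenous factor activity through cis-element-driven reporter transcripts in transiently transfected HepG2. Cells are treated 24 h; reporter mRNA is quantified by RT-PCR and capillary electrophoresis; fitting is bidirectional.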

[11] = molecular target: X-box-binding protein 1 (Homo sapiens) (UniProt P17861); assay: ATG_Xbp1_CIS: Attagene CIS-FACTORIAL HepG2 Assay for human X-box Binding Protein 1 (XBP1) (AID 2282972); conditions: HepG2 XBP1 cis-element reporter, Attagene multiplex; actives raise or lower the signal
Summary of the method: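 Multiplexed cis-reporter readout in transfected HepG2 liver cells. Exposure lasted 24 hours. Activity in either direction was fitted against DMSO as negative control and baseline.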

[12] = molecular target: Transcriptional activator Myb (Homo sapiens) (UniProt P10242); assay: ATG_Myb_CIS: Attagene CIS-FACTORIAL HepG2 Assay for human Myeloblastosis (Myb) Proto-Oncogene Transcription Factor (AID 2282986); conditions: HepG2 Attagene CIS-FACTORIAL Myb reporter transcription; actives raise or lower the signal
Summary of the method: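 Fluorescence signals from capillary electrophoresis of RT-PCR-amplified reporter cDNA give the read-out. Cells: HepG2 transfected with multiple cis-regulated reporter units. Exposure lasts 24 hours; DMSO defines baseline for gain or loss of signal.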

[13] = molecular target: Nuclear respiratory factor 1 (Homo sapiens) (UniProt Q16656); assay: ATG_NRF1_CIS: Attagene CIS-FACTORIAL HepG2 Assay for human Nuclear Respiratory Factor 1 (NRF1) Orphan Gene (AID 2282987); conditions: HepG2 NRF1 cis-element reporter, Attagene multiplex; actives raise or lower the signal
Summary of the method: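 Transcriptional reporter readout, one component of a 52-endpoint multiplexed HepG2 panel. Exposure 24 h; mRNA detected via RT-PCR and fluorescent capillary electrophoresis; fitting in both directions against DMSO.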

[14] = ATG_NFI_CIS: Attagene CIS-FACTORIAL HepG2 Assay for human Nuclear Factor I (NFI) (AID 2282989); conditions: HepG2 cis-regulatory reporter, NFI response element transcription; actives raise or lower the signal
Summary of the method: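 Endogenous TF activity in HepG2 cells transiently transfected with cis-element-driven multiplexed reporter units, read 24 h after dosing. Reporter mRNA quantified by RT-PCR, 6-FAM labelling, HpaI digestion and capillary electrophoresis; bidirectional fit versus DMSO.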

[15] = molecular target: Myc proto-oncogene protein (Homo sapiens) (UniProt P01106); assay: ATG_Myc_CIS: Attagene CIS-FACTORIAL HepG2 Assay for human Myelocytomatosis (Myc) Proto-Oncogene Transcription Factor (AID 2282990); conditions: HepG2, Attagene cis-reporter transcription factor activity; actives raise or lower the signal
Summary of the method: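 Cells of the HepG2 human liver line bear multiple cis-driven reporter transcription units. Reporter mRNA after 24 h exposure is reverse-transcribed, amplified, labelled and resolved by capillary electrophoresis, with gain- or loss-of-signal fitting relative to DMSO.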

[16] = ATG_Oct_MLP_CIS: Attagene CIS-FACTORIAL HepG2 Assay for human Octamer-Binding Transcription Factor (Oct) (AID 2282993); conditions: HepG2 Attagene cis-factorial Oct reporter, mRNA; actives raise or lower the signal
Summary of the method: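 HepG2 cells transiently transfected with cis-element-driven reporter transcription units (endogenous TF activity); 24 h compound exposure. Reporter mRNA quantified by RT-PCR, 6-FAM labelling, HpaI digestion and capillary electrophoresis; bidirectional fit versus DMSO baseline.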

[17] = molecular target: Cellular tumor antigen p53 (Homo sapiens) (UniProt P04637); assay: ATG_p53_CIS: Attagene CIS-FACTORIAL HepG2 Assay for human p53 Transcription Factor (AID 2282994); conditions: HepG2 p53 cis-element reporter, Attagene mRNA; actives raise or lower the signal
Summary of the method: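 Steps: transfect HepG2 with multiplexed cis reporter constructs; dose chemicals 24 h; extract RNA, reverse-transcribe, PCR-amplify reporter sequences; FAM-label, HpaI-digest, resolve fragments by CE. Activity fitted both directions relative to DMSO.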

[18] = ATG_XTT_Cytotoxicity: Cytotoxicity Assessment in the Attagene TRANS-FACTORIAL HepG2 Assay (AID 2283584; active = hit-call score of the fitted dose curve at least 0.9, where 1 is the maximum;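 as to AC50: cells exposed to compound for 24 h before reading; active means loss of viability signal versus DMSO baseline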)
Summary of the method: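 XTT readout of cell number in transfected HepG2 cells, 24 h post-dosing; DMSO serves as negative control and baseline, with activity taken as loss of viability signal.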

[19] = ATG_NF_kB_CIS: Attagene CIS-FACTORIAL HepG2 Assay for human Nuclear Factor Kappa B (NF-kB) (AID 2282991); conditions: HepG2 Attagene cis-factorial NF-kB reporter mRNA; actives raise or lower the signal
Summary of the method: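 HepG2, transient multi-reporter transfection, cis promoter elements (endogenous TFs). 24 h exposure. Total RNA → RT → PCR → 6-FAM label → HpaI → CE. Gain/loss vs DMSO.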

[20] = molecular target: Peroxisome proliferator-activated receptor gamma (Homo sapiens) (UniProt P37231); assay: ATG_PPARg_TRANS: Attagene TRANS-FACTORIAL HepG2 Assay for human Peroxisome Proliferator-activated Receptor-gamma (PPARg) (AID 2283007; active = hit-call score of the fitted dose curve at least 0.9, where 1 is the maximum)
Summary of the method: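 Multiplexed reporter transcription units in HepG2, 24 h dosing, reporter transcripts quantified by fluorescent RT-PCR and capillary electrophoresis. Increase over DMSO scored.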

Measured: AC50

Sequence of Aryl hydrocarbon receptor (Homo sapiens) (P35869 whole entry, looked up): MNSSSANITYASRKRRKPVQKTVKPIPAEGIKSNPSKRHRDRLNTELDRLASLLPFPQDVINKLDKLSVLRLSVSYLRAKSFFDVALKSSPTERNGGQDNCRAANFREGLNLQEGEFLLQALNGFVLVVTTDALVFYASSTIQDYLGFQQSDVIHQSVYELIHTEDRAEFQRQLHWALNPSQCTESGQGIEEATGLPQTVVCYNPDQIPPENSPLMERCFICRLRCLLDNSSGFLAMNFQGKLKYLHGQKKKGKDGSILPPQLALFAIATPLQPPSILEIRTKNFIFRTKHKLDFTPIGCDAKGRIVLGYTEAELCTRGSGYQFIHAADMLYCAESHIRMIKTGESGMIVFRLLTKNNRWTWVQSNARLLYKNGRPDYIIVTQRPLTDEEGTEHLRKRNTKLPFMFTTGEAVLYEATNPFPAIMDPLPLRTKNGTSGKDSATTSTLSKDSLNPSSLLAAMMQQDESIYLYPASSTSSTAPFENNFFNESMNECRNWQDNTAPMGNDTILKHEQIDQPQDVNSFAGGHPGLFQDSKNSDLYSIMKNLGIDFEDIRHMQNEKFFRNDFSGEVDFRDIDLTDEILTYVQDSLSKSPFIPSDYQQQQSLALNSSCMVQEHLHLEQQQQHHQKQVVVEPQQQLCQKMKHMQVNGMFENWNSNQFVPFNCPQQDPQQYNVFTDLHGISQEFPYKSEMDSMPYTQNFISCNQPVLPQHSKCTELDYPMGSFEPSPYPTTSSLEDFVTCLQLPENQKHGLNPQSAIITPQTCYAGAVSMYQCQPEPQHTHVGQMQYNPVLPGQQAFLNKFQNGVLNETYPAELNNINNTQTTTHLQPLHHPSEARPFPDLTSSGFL
Sequence of Nuclear respiratory factor 1 (Homo sapiens) (Q16656 whole entry, looked up): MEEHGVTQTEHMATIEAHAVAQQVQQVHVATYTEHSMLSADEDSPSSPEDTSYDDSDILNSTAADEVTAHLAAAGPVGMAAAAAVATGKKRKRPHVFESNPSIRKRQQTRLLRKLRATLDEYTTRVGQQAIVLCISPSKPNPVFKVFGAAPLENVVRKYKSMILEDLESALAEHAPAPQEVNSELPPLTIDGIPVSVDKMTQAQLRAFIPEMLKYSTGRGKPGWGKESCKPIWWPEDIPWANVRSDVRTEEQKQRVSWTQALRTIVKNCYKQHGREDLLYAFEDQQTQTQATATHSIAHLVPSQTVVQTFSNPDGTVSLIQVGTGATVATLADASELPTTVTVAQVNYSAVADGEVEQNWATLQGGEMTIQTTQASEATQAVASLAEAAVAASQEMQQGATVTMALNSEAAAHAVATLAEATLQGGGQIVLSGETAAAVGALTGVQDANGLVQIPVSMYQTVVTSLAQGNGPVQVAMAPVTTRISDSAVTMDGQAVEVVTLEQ
Sequence of Hypoxia-inducible factor 1-alpha (Homo sapiens) (Q16665 whole entry, looked up): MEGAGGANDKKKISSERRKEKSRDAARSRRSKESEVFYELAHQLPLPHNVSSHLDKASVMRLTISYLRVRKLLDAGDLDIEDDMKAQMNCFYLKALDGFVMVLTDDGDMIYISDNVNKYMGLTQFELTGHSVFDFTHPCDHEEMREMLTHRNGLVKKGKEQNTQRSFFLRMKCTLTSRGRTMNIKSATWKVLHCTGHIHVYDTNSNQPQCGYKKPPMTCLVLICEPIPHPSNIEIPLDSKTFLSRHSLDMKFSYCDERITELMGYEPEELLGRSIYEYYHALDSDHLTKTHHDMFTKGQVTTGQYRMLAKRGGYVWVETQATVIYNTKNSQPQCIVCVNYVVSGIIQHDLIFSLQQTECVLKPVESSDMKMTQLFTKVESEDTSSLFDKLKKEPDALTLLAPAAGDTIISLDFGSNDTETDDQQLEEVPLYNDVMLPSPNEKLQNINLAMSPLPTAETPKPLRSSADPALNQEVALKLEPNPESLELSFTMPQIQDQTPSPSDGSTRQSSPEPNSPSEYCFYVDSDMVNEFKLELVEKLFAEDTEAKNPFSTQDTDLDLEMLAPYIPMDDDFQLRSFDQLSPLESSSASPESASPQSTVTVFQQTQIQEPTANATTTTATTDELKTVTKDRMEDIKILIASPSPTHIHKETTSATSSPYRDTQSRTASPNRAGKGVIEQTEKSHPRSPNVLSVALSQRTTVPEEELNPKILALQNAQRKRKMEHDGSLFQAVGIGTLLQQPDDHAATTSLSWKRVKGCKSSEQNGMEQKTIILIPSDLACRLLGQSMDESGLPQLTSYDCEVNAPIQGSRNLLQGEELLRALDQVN
Sequence of Cellular tumor antigen p53 (Homo sapiens) (P04637 whole entry, looked up, the tested form may be a part): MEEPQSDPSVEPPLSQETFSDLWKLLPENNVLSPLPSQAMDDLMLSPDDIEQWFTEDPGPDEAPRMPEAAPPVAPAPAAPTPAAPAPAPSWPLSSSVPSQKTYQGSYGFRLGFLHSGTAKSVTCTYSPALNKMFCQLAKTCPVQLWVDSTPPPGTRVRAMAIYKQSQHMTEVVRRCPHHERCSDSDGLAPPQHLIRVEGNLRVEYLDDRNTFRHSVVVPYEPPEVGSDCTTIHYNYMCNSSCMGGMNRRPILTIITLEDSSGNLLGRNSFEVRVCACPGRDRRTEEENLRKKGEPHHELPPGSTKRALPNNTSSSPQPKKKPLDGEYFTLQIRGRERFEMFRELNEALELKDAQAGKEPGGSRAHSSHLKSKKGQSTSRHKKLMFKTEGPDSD
Sequence of Transcriptional activator Myb (Homo sapiens) (P10242 whole entry, looked up): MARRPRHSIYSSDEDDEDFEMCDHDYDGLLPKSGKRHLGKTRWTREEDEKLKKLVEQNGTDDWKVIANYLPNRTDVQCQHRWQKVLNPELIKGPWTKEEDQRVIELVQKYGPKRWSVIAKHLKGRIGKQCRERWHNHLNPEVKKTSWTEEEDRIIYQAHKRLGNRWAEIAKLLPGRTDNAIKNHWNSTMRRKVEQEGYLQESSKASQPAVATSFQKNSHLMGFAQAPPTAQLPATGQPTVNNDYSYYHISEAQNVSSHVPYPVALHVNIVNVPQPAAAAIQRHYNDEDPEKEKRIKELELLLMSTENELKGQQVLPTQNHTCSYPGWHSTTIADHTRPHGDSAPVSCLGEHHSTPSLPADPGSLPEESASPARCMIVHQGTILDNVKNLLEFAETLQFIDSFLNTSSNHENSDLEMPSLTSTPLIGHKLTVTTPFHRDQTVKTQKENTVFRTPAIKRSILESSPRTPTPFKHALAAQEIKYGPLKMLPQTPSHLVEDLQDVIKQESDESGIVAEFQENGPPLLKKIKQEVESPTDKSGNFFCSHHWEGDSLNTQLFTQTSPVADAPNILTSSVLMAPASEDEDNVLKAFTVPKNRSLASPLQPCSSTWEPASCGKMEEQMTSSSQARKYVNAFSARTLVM
Sequence of Myc proto-oncogene protein (Homo sapiens) (P01106 whole entry, looked up): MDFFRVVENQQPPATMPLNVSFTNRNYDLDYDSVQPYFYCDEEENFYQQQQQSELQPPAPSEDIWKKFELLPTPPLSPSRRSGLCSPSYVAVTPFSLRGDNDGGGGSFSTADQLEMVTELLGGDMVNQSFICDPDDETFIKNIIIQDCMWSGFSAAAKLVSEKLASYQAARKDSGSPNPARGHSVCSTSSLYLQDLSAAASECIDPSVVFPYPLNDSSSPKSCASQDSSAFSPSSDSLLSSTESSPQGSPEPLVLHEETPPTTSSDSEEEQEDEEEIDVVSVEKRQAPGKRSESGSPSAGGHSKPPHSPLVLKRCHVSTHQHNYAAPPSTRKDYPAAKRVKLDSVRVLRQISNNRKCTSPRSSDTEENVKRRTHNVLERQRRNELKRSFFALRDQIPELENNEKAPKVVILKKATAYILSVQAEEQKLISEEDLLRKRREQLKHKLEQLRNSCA
Sequence of X-box-binding protein 1 (Homo sapiens) (P17861 whole entry, looked up): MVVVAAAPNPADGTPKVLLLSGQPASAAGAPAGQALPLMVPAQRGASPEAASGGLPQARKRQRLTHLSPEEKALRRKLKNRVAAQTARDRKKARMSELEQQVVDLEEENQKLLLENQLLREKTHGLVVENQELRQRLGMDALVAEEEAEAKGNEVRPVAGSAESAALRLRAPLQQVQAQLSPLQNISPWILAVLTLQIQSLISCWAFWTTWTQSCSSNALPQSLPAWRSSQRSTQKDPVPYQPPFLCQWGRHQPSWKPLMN
Sequence of Peroxisome proliferator-activated receptor gamma (Homo sapiens) (P37231 whole entry, looked up): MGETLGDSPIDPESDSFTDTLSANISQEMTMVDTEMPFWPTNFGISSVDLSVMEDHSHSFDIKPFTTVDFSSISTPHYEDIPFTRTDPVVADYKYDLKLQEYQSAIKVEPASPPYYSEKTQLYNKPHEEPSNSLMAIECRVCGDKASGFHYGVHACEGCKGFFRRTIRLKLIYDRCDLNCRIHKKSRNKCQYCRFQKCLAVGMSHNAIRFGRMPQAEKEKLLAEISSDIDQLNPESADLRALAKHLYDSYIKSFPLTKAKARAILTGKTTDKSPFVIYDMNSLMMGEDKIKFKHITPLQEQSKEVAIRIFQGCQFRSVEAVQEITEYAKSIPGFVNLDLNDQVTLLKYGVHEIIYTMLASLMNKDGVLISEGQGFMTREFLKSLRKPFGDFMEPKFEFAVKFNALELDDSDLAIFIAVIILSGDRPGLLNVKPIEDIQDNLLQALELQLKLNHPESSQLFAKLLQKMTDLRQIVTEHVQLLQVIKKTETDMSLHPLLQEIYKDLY
Sequence of Paired box protein Pax-6 (Homo sapiens) (P26367 whole entry, looked up): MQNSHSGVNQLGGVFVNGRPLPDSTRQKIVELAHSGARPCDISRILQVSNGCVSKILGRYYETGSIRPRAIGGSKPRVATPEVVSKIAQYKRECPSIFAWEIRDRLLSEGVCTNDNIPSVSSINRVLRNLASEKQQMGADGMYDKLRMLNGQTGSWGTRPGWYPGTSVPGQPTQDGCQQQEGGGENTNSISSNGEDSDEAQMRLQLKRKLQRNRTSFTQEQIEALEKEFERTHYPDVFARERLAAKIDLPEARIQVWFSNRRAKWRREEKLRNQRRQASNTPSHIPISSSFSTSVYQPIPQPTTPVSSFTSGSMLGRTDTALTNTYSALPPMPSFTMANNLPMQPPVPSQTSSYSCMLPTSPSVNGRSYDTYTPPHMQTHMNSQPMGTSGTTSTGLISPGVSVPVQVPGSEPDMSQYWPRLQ

COc1ccc(CO)cc1
not listed: [19] | [20]
inactive: all other assays above

C=CC(=O)OCCO
active: [5] 100 µM | [6] 70.9 µM | [10] 116 µM | [11] 131 µM | [14] 164 µM | [19] 17.1 µM | [16] 100 µM
not listed: [1] | [2] | [3] | [20]
inactive: all other assays above

Clc1ccc(-c2ccccc2)cc1
active: [14] 152 µM
not listed: [18]
inactive: all other assays above

Cl/C=C\CCl
not listed: [1] | [18]
inactive: all other assays above

N#CCNCC#N
not listed: [3] | [4]
inactive: all other assays above

O=[N+]([O-])c1ccc(Cl)cc1
not listed: [2] | [3] | [15] | [20]
inactive: all other assays above

Cc1cc(C)c(C2=C(OC(=O)CC(C)(C)C)C3(CCCC3)OC2=O)c(C)c1
active: [3] 163 µM | [11] 104 µM | [14] 145 µM | [15] 189 µM | [16] 128 µM | [20] 4.68 µM
not listed: [2] | [6] | [7] | [10] | [17]
inactive: all other assays above

C=CCN(CC=C)C(=O)C(Cl)Cl
not listed: [2] | [15]
inactive: all other assays above

CN(N=O)c1ccccc1
not listed: [7] | [17] | [18]
inactive: all other assays above

C[C@]12CC[C@H](O)C[C@H]1CC[C@@H]1[C@@H]2C[C@@H](O)[C@]2(C)[C@@H](C3=CC(=O)OC3)CC[C@]12O
inactive: [1] | [3] | [8] | [9] | [15] | [19] | [17] | [18]
active: [4] 6.51 µM | [6] 2.73 µM | [7] 0.513 µM | [10] 2.08 µM | [11] 3.98 µM | [12] 5.88 µM | [13] 5.24 µM | [14] 2.61 µM | [16] 2.08 µM | [20] 1.87 µM

O=[N+]([O-])C=Cc1ccccc1
active: [3] 31.2 µM | [6] 13.3 µM | [7] 21.1 µM | [8] 18.9 µM | [10] 10.7 µM | [11] 20.3 µM | [12] 22.9 µM | [13] 38.5 µM | [14] 18.6 µM | [19] 34.7 µM | [16] 18.5 µM | [17] 20.2 µM | [20] 8.83 µM | [18] 75.7 µM
inactive: [2] | [4] | [5] | [9] | [15]

CC1OC(C)OC(C)O1 (centres undefined)
not listed: [3] | [4] | [10]
inactive: all other assays above

SCc1ccco1
active: [20] 27.9 µM
not listed: [18]
inactive: all other assays above

O=C(O)C(Br)Br
not listed: [1] | [2] | [7] | [20]
inactive: all other assays above

O=S(=O)(O)OOS(=O)(=O)O
not listed: [4] | [7] | [17]
inactive: all other assays above

O=[N+]([O-])O.O=[N+]([O-])O.[Cd]
active: [3] 9.58 µM | [6] 0.351 µM | [7] 1.79 µM | [11] 1.43 µM | [13] 4.62 µM | [14] 2.18 µM | [15] 0.962 µM | [16] 1.16 µM | [18] 12.3 µM
inactive: [1] | [2] | [4] | [5] | [8] | [9] | [12] | [20]

CC(C)(Cl)Cl
not listed: [3]
inactive: all other assays above

c1ccc(Nc2ccc3ccccc3c2)cc1
active: [20] 18 µM
not listed: [1] | [10] | [18]
inactive: all other assays above
